# Laboratory results taken from PubChem BioAssay (Tox21).
# Values joined by “and” are separate entries in the source; they are usually repeats but may differ in a detail not shown here. Equal values may be shown once. The source holds several records for some structures; these can differ, active in one and inactive in another. Active and inactive are the calls of the source. A call without a number means that no potency is given here. Unless noted, calls come from the whole dose curve; as a rule, active = well fitted curve in the direction sought with a large enough effect in the repeat runs; inconclusive = weak or mixed curves; inactive = no such curve, though single readings can be large; an effect the other way counts as inactive or inconclusive.
# Experiments:
# [1] = qHTS assay to identify small molecule antagonists of the thyroid receptor (TR) signaling pathway - cell viability counter screen (AID 743064); note: nearly all actives have a fitted effect of over 50% in size; note: potency is the fitted concentration of half-maximal effect
# Method in brief: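 Same-well viability check: GH3.TRE-Luc cells stimulated with 1 nM T3 alongside test compound for 23.5 h, followed by CellTiter-Fluor fluorescence.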
# [2] = qHTS assay to identify small molecule antagonists of the thyroid receptor (TR) signaling pathway (AID 743065); note: nearly all actives have a fitted effect of over 55% in size; note: potency is the fitted concentration of half-maximal effect
# Method in brief: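 GH3.TRE-Luc rat pituitary cells carrying two TR response elements driving luciferase were plated for 4 h, given compound plus 1 nM T3 (final), and incubated 23.5 h at 37 C. ONE-Glo luminescence measured reporter inhibition; CellTiter-Fluor fluorescence tracked cytotoxicity.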
# [3] = tested on: thyroid hormone receptor (rat, GH3 cells); assay: qHTS assay to identify small molecule agonists of the thyroid receptor (TR) signaling pathway (AID 743066; calls by dose curve; note: potency is the fitted concentration of half-maximal effect)
# [4] = target: Estrogen receptor (Homo sapiens) (UniProt P03372); assay: qHTS assay to identify small molecule agonists of the estrogen receptor alpha (ER-alpha) signaling pathway (AID 743075; calls by dose curve;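 note: HEK293 GripTite cells with ER-alpha and UAS-driven beta-lactamase reporter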; note: potency is the fitted concentration of half-maximal effect); details: HEK293 ER-alpha-UAS-bla, beta-lactamase FRET ratio, 18 h; activation: at 70.1 µM (top of the series)
# Estrogen receptor (Homo sapiens), sequence (P03372 whole entry, looked up): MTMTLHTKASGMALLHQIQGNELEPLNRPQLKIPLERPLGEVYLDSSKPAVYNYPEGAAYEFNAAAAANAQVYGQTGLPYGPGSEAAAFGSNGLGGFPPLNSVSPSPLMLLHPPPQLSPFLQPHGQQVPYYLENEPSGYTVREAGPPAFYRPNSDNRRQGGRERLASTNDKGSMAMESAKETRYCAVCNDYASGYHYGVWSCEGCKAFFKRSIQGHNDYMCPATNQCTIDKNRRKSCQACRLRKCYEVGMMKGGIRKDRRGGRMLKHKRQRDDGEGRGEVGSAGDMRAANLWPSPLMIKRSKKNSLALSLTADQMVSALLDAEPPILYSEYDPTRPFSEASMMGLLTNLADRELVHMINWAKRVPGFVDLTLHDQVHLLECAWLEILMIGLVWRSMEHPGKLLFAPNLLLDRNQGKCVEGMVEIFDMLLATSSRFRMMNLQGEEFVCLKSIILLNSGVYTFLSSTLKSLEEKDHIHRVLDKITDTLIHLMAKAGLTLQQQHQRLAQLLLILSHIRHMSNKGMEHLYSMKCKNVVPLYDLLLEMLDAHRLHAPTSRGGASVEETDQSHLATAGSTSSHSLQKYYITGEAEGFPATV
# Aromatase (Homo sapiens) = Aromatase (Homo sapiens) (UniProt P11511); assay: qHTS assay to identify aromatase inhibitors (AID 743083); note: nearly all actives have a fitted effect of over 55% in size; note: potency is the fitted concentration of half-maximal effect
# Aromatase (Homo sapiens), sequence (P11511 whole entry, looked up): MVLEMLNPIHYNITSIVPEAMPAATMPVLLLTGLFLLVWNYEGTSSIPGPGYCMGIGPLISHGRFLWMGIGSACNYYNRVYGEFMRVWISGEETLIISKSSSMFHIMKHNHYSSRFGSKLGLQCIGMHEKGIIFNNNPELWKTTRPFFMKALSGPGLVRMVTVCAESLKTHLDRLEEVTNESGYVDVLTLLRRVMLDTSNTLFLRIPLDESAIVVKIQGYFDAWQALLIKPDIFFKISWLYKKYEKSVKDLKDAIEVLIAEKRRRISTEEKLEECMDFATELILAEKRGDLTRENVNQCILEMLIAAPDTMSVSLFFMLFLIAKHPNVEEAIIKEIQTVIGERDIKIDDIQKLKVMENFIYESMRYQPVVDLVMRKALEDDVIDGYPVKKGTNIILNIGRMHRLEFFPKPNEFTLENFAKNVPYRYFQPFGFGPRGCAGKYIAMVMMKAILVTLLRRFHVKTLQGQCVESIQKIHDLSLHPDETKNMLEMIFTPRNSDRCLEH
# [5] = qHTS assay to identify small molecule antagonists of the estrogen receptor alpha (ER-alpha) signaling pathway - cell viability counter screen (AID 743074; calls by dose curve;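 note: HEK293 cells carrying ER-alpha-UAS-bla reporter stimulated with 17beta-estradiol; nearly all actives have a fitted effect of over 45% in size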; note: potency is the fitted concentration of half-maximal effect)
# [6] = qHTS assay to identify small molecule antagonists of the estrogen receptor alpha (ER-alpha) signaling pathway using the BG1 cell line - cell viability counter screen (AID 743081);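 note: compound given together with 17beta-estradiol as the ER stimulus; nearly all actives have a fitted effect of over 45% in size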; note: potency is the fitted concentration of half-maximal effect
# [7] = target: Estrogen receptor (Homo sapiens) (UniProt P03372); assay: qHTS assay to identify small molecule antagonists of the estrogen receptor alpha (ER-alpha) signaling pathway (AID 743069; active = well fitted curve in the direction sought with a large enough effect in the signal ratio in the repeat runs, not every such curve was filed as active; inconclusive = weak or mixed curves, or effect the other way; inactive = no such curve, though single readings can be large or run the other way; the % refers to the signal ratio; note: potency is the fitted concentration of half-maximal effect)
# Method in brief: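 A 17beta-estradiol challenge was applied right after compound transfer to ER-alpha-UAS-bla HEK293 cells previously kept in charcoal-stripped serum. Plates stood 18 hr at 37C and 5% CO2; fluorescence was read following 2 hr FRET substrate loading at room temperature.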
# [8] = target: Estrogen receptor (Homo sapiens) (UniProt P03372); assay: qHTS assay to identify small molecule agonists of the estrogen receptor alpha (ER-alpha) signaling pathway using the BG1 cell line (AID 743079); details: BG1Luc4E2 cells, ERE-luciferase agonist, 22 h; at 70.3 µM (top of the series); note: nearly all actives have a fitted effect of over 20% in size
# [9] = qHTS assay to identify small molecule antagonists of the estrogen receptor alpha (ER-alpha) signaling pathway using the BG1 cell line (AID 743080; calls by dose curve;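 note: BG1 cells stimulated with 17beta-estradiol alongside compound; nearly all actives have a fitted effect of over 25% in size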; note: potency is the fitted concentration of half-maximal effect)
# Method in brief: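 Readout is ONE-Glo luminescence, taken 30 min at room temperature after reagent addition, preceded by a CellTiter-Fluor viability read; BG1-Luc-4E2 cells had received compound and 17beta-estradiol for 21.5 h at 37 C.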
SMILES,Potency [1],Potency [2],Potency [3],Potency [4],Potency (Aromatase (Homo sapiens)),Potency [5],Potency [6],Potency [7],activation [8],Potency [9]
OCc1c[nH]c2ccccc12,62.9 µM (active),54.5 µM (active),inactive,4.36 µM [fluorescent] (active),33.4 µM (active),,,,,
CCN(C(=O)N(CC)c1ccccc1)c1ccccc1,inactive,inactive,inactive,,inactive,inactive,inactive,,,
CCCCCCCC/C=C/CCCCCCCC1=NCCN1CCO,21.7 µM (active),21.7 µM (active),inactive,,48.6 µM (active),,,,,
O=c1[nH]sc2ccccc12,5.45 µM (active),3.06 µM (active),,inactive,30.6 µM (active),inactive,inactive,inactive,-22% (inactive),inactive
C=CC(=O)OCCn1c(=O)n(CCOC(=O)C=C)c(=O)n(CCOC(=O)C=C)c1=O,5.45 µM (active),4.86 µM (active),inactive,,13.7 µM (active),,54.5 µM (active),,,
COc1cc(/C=C/C(=O)O[C@H]2CC[C@]34C[C@]35CC[C@]3(C)[C@@H]([C@H](C)CCC=C(C)C)CC[C@@]3(C)[C@@H]5CC[C@H]4C2(C)C)ccc1O,inactive,inactive,inactive,,inactive,,inactive,,,
CC1=C(/C=C/C(C)=C/C=C/C(C)=C/C=O)C(C)(C)CCC1,7.65 µM (active),8.58 µM (active),inactive,,15.3 µM (active),54.6 µM (active),60.8 µM (active),,,
O=C(O)c1c(Cl)cccc1Cl,inactive,inactive,inactive,,inactive,inactive,inactive,,,
Cc1cc(O)c(C(C)(C)C)cc1C(C)(C)C,24.3 µM (active),21.7 µM (active),inactive,,54.5 µM (active),17.4 µM (active),inactive,,,
CO[Si](CCCNc1ccccc1)(OC)OC,inactive,inactive,inactive,,inactive,inactive,inactive,,,
CCCCCCCCCCC=O,inactive,inactive,inactive,,inactive,inactive,inactive,,,
NC(=NCCCCCCN=C(N)/N=C(\N)Nc1ccc(Cl)cc1)/N=C(\N)Nc1ccc(Cl)cc1,8.56 µM (active) [middle of 5 runs],6.06 µM (active) [middle of 5 runs],inactive,,24.1 µM (active) [middle of 4 runs],25 µM (active) [middle of 4 runs],inactive and 68.2 µM (active),,,
Cc1cc(C2CCCCC2)n(O)c(=O)c1,2.54 µM (active),2.27 µM (active),,inactive,,,inactive,2.88 µM [inhibitor] (active),,9.02 µM (active)
CCCCCCCCOc1ccccc1C(=O)Nc1ccc(C(=O)OCC[N+](C)(CC)CC)cc1,26.6 µM (active),26.6 µM (active),,inactive,inactive,inactive,inactive,,-29.5% (inactive),inactive
S=c1[nH]c2ccccc2s1,inactive,inactive,inactive,,inactive,inactive and 6.16 µM (active),,,,
O=c1c(-c2ccccc2)c1-c1ccccc1,5.96 µM (active),5.31 µM (active),,inactive,29.8 µM (active),inactive,inactive,26.8 µM [inconclusive] (active),-33.7% (inactive),
CCCCCCCCn1sc(Cl)c(Cl)c1=O,27.3 µM (active),27.3 µM (active),inactive,inactive,4.86 µM (active),,,,,
O=C(Oc1cccc2cccnc12)c1ccccc1,13.3 µM (active),13.3 µM (active),,inactive,18.8 µM (active),inactive,inactive,inactive,,inactive
Cc1c(C)c2c(c(C)c1OC(=O)CCC(=O)O)CC[C@@](C)(CCC[C@H](C)CCC[C@H](C)CCCC(C)C)O2,23.7 µM (active),inactive,inactive,,inactive,inactive,inactive,,,
CN1CCN(CCC(=O)N2c3ccccc3Sc3ccc(C(F)(F)F)cc32)CC1,11.9 µM (active),26.6 µM (active),,inactive,inactive,,,inactive,-0.0617% (inactive),inactive

SMILES,Potency [1],Potency [2],Potency [3],Potency [4],Potency (Aromatase (Homo sapiens)),Potency [5],Potency [6],Potency [7],activation [8],Potency [9]
Oc1cccc2cc3cccc(O)c3c(O)c12,inactive,inactive,inactive,,inactive,inactive,,,,
CCCCCCCCCCCCCCCCCC[N+](C)(C)Cc1ccccc1,11 µM (active),7.77 µM (active),inactive,,21.9 µM (active),22.1 µM (active),,,,
CCCCCCCCCCn1cc[n+](CCCCCCCCCC)c1C,6.87 µM (active),3.86 µM (active),,,5.45 µM (active),19.5 µM (active),48.6 µM (active),61.7 µM [cytotoxic] (active),,8.64 µM (active)
OCCN1CCN(CC/C=C2/c3ccccc3Sc3ccc(C(F)(F)F)cc32)CC1,15 µM (active),11.9 µM (active),,inactive,inactive,,inactive,inactive,-29.2% (inactive),inactive
CC(C)(C)CC(C)(C)c1ccc(O)c(Cc2ccc(Cl)cc2Cl)c1,6.68 µM (active),6.68 µM (active),2.11 µM (active),,inactive,23.9 µM (active),,,,
CCCCCCCC[P+](CCCCCCCC)(CCCCCCCC)CCCCCCCC,4.3 µM (active),3.05 µM (active),,,1.53 µM (active),15.4 µM (active),8.58 µM (active),21.7 µM [cytotoxic] (active),,1.71 µM (active)
N=C1N=C(N)c2cc3ccccc3cc21,12.9 µM (active),13.7 µM (active),inactive,,19.9 µM (active),,,,,
C[C@H]1[C@H]2CC[C@H]3[C@@H]4CC=C5C[C@@H](N(C)C)CC[C@]5(C)[C@H]4CC[C@]23CN1C,inactive,inactive,inactive,,inactive,inactive,,,,
O=C(NOCC1CC1)c1ccc(F)c(F)c1Nc1ccc(I)cc1Cl,15 µM (active),13.3 µM (active),,inactive,inactive,,inactive,3.79 µM [inconclusive] (active),,
Cc1cc(O)c(C(C)(C)C)cc1Sc1cc(C(C)(C)C)c(O)cc1C,3.43 µM (active),2.43 µM (active),inactive,,13.7 µM (active),17.3 µM (active),54.4 µM (active),,,
CCc1cc(Cc2cc(CC)c(N)c(CC)c2)cc(CC)c1N,68.6 µM (active),48.6 µM (active),,inactive,,,inactive,38.9 µM [inconclusive] (active),,61.1 µM (active)
COCCCC/C(=N\OCCN)c1ccc(C(F)(F)F)cc1,13.3 µM (active),11.9 µM (active),,inactive,21.1 µM (active),,inactive,inactive,-27% (inactive),inactive
CCN(Cc1cccnc1)C(=O)c1cccc(Cl)c1[C@]1(C)C(=O)N(Cc2ccc(OC)cc2OC)c2ccc(Cl)cc21,4.54 µM (active),2.55 µM (active),inactive,,16.1 µM (active),inactive,,,,
CCCC(c1cc(C(C)(C)C)c(O)cc1C)c1cc(C(C)(C)C)c(O)cc1C,3.9 µM (active),3.1 µM (active),inactive,,15.5 µM (active),19.7 µM (active),,,,
C1CCCC1,inactive,inactive,inactive,,inactive,inactive,inactive,,,
CCc1cc(Cc2cc(CC)cc(C(C)(C)C)c2O)c(O)c(C(C)(C)C)c1,7.7 µM (active),6.11 µM (active),inactive,,30.6 µM (active),15.5 µM (active),68.6 µM (active),,,
Cc1cc(O)c(Cl)c(C)c1Cl,17.2 µM (active),24.3 µM (active),inactive,inactive,48.6 µM (active),,inactive,,,
Cc1[nH]cnc1C[C@H]1CCc2c(C)c3ccccc3n2C1=O,13.3 µM (active),23.7 µM (active) and 13.3 µM (active),,,inactive,inactive,inactive,,,
CCc1cc(SCc2sc(-c3ccc(C(F)(F)F)cc3)nc2CN2CCN(c3ccc(OC)cc3)CC2)ccc1OCC(=O)O,24.3 µM (active),12.2 µM (active),,,54.5 µM (active),,inactive,,,
